This is an account of results in PubChem BioAssay AID743360 (Molecular Libraries Program, Specialized Chemistry Center, …, 2014).

SMILES strings stand for the structures. A number with no mark means an inactive call. Calls of active or inactive are those of the source.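 The calls were made as follows: active = calcium retention capacity relative to untreated control above about 1.1 ratio (limit read from the data); inactive = the rest.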

This assay is described as follows: mitochondrial Ca2+ retention capacity increase – biochemical, dry powder samples, uHTS hits, Calcium Green-5N, dose response (AID 743360). Conditions: isolated mitochondria, Ca retention capacity.
`O=S(=O)(Nc1ccc(CN2CCCCC2)cc1)c1cccc(Cl)c1`: the CRC/CRC0 ratio at 12.5 uM (higher = more inhibition) is 1.03. Regarding `COc1ccc(Cl)c(C(=O)Nc2ccc(CN3CCOCC3)cc2)c1`, the CRC/CRC0 ratio at 12.5 uM (higher = more inhibition) was 1.03. As for `COc1ccc(Cl)c(C(=O)Nc2ccc(CCN3CCCCC3)cc2)c1`, the CRC/CRC0 ratio at 12.5 uM (higher = more inhibition) is above 1.

On to `O=C(Nc1cc(Cl)ccc1Cl)c1cc(-c2cccc(O)c2)on1`, for which the CRC/CRC0 ratio at 12.5 uM (higher = more inhibition) is 4.67 (active).

`COc1ccc(Cl)cc1C(=O)Nc1ccc(CCN2CCOCC2)cc1`: the CRC/CRC0 ratio at 12.5 uM (higher = more inhibition) was 1.23 (active).

Turning to `CN1CCN(c2ccc(NS(=O)(=O)c3ccc(F)c(Cl)c3)cc2)CC1`, the CRC/CRC0 ratio at 12.5 uM (higher = more inhibition) is 1.08. For `COc1ccccc1C(=O)Nc1ccc(C(=O)N2CCCCC2)cc1` the value was above 1; for `COc1ccc(NC(=O)c2cc(Cl)cc(Cl)c2OC)cc1`, above 1; for `CN1CCN(Cc2ccc(NS(=O)(=O)c3cc(Cl)cc(Cl)c3)cc2)CC1`, 1.1. `COc1ccc(Cl)cc1S(=O)(=O)Nc1ccc(CCN2CCN(C)CC2)cc1`: the CRC/CRC0 ratio at 12.5 uM (higher = more inhibition) was 1.03. `Cc1cc(NC(=O)c2cc(-c3ccc(F)cc3)on2)no1`: the CRC/CRC0 ratio at 12.5 uM (higher = more inhibition) is above 1.

With `Cc1c(Cl)cccc1NC(=O)c1cc(-c2cccc(O)c2)on1`, the CRC/CRC0 ratio at 12.5 uM (higher = more inhibition) is 6 (active). As to `Cc1ccc(NC(=O)c2cc(-c3cccc(O)c3)on2)cc1Cl`, the CRC/CRC0 ratio at 12.5 uM (higher = more inhibition) was 2.58 (active). Turning to `O=C(Nc1ccc(Cl)cc1)c1cc(-c2ccccc2)on1`, the CRC/CRC0 ratio at 12.5 uM (higher = more inhibition) is above 1.

Consider `CN1CCN(CCc2ccc(NC(=O)c3cccc(OCc4ccccc4)c3)cc2)CC1`, for which the CRC/CRC0 ratio at 12.5 uM (higher = more inhibition) was 2.05 (active). In the case of `CC1CCN(CCCC(=O)c2ccc(Br)cc2)CC1`, the CRC/CRC0 ratio at 12.5 uM (higher = more inhibition) was 1.05.

Regarding `COc1ccc(Cl)cc1S(=O)(=O)Nc1ccc(CN2CCCCC2)cc1`, the CRC/CRC0 ratio at 12.5 uM (higher = more inhibition) was 1.05.
